The sample as a whole holds a higher share of hits than the screen did.
HT1080 IDH1KD tx: qHTS for induction of synthetic lethality in tumor cells producing 2HG: qHTS for the HT-1080-IDH1KD cell line | HT-1080 IDH1 knockdown viability, ATP luminescence, 48 h | Potency, µM (series often up to 46.1 µM), inactives show at the top dose activity, negative = toxicity, usual class: cytotoxic | hit rate 2% among 360,000 | AID 686971, 2013;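 note: potency is the fitted concentration of half-maximal effect; 0% = DMSO wells and -100% = cell-free medium wells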
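HT-1080-IDH1KD cells (IDH1 knocked down), 750/well in RPMI with 5% FBS, treated with compound 48 h at 37 degrees C. Viability by CellTiter-Glo luminescence, normalised to DMSO and no-cell wells; concentration-response curves classed.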
HT1080NT lethal: qHTS for induction of synthetic lethality in tumor cells producing 2HG: qHTS for the HT-1080-NT fibrosarcoma cell line; HT-1080-NT fibrosarcoma viability, CellTiter-Glo ATP luminescence, 48 h; Potency, µM (highest dose often 46.1 µM), for inactives: top-dose activity, negative = less viability, hits mostly cytotoxic; hit rate 1.6% among 360,000; AID 686970, 2013;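 note: NT is the 2HG producing partner of a matched IDH1 knockdown line; potency is the fitted concentration of half-maximal effect; 0% = DMSO-treated cells and -100% = media-only wells without cells; nearly all actives have a fitted effect of over 55% in size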
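Toxicity toward the 2HG-producing NT line was scored as %Activity, normalised to DMSO and no-cell wells, from CellTiter-Glo luminescence after 48 hours' treatment.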
12-LOX inh: Primary qHTS assay for inhibitors of human arachidonate 12S-lipoxygenase (ALOX12): Round 2. Polyunsaturated fatty acid lipoxygenase ALOX12 (Homo sapiens), P18054. purified 12hLO, xylenol orange hydroperoxide absorbance. Potency, µM (doses to about 108 µM), inactives show at the highest dose activity change, negative = inhibition, most hits filed as inhibitors. hit rate 1.1% among 580,000. AID 1671190, 2021; note: potency is the fitted concentration of half-maximal effect
Target sequence (P18054 whole entry, looked up): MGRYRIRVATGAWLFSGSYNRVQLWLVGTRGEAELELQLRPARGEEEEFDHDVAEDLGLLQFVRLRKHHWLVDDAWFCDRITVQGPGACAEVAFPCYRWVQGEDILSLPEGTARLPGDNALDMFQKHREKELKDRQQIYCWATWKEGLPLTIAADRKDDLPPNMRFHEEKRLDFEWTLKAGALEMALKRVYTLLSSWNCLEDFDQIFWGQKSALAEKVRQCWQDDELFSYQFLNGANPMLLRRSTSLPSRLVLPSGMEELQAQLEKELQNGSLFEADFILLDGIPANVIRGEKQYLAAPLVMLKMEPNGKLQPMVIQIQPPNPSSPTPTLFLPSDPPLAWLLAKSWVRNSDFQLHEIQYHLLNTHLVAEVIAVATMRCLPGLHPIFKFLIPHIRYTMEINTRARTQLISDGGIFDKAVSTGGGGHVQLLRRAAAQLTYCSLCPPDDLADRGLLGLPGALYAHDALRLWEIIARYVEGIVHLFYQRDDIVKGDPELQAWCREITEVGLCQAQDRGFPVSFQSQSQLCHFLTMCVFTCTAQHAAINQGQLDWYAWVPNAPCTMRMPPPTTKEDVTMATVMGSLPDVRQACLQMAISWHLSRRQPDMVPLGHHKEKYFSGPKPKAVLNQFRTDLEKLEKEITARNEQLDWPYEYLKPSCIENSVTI
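Hydroperoxide product was detected by ferrous iron/xylenol orange as the 573 to 405 nm absorbance ratio. Arachidonic acid at 40 uM (final) was turned over for 30 min at room temperature by 150 nM human 12hLO, pH 7.0 Hepes buffer, after 15 min compound preincubation.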
DT40 TDP1 no CPT: qHTS for Inhibitors of human tyrosyl-DNA phosphodiesterase 1 (TDP1): qHTS in cells in absence of CPT | hit rate 15% among 420,000 | Potency, µM (highest dose often 46.2 µM), without a hit: at the highest dose activity change, negative = growth inhibition, most hits filed as inhibitors | DT40 Tdp1-/- hTDP1 cells, no CPT, ATP luminescence, 48 h; note: potency is the fitted concentration of half-maximal effect; nearly all actives have a fitted effect of over 55% in size
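Chicken DT40 Tdp1-/- cells stably complemented with human TDP1 were seeded at 400 cells/well with DMSO in place of 20 nM camptothecin. After compound pinning, cells grew at least 48 hr at 37 °C; viability read by CellTiter-Glo luminescence.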
IL1B secr inh: qHTS for Inhibitors of Inflammasome Signaling: IL-1-beta AlphaLISA Primary Screen | activity change, % at 57.5 µM | AID 743279, 2014 | THP-1 LPS/ATP IL-1B secretion, AlphaLISA, 16 h; stronger effect = lower value | hit rate 4.7% among 360,000; in the data active = activity change below about -50%; inconclusive = mostly about -30% to -49%
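THP-1 cells pretreated 1 hr with compounds (up to 57.5 uM final), then stimulated with LPS (250 ng/mL final) plus ATP (1.25 mM final); secreted IL-1B measured by AlphaLISA after 16 hr, decreased signal indicating inhibition.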
DT40 TDP1 CPT: qHTS for Inhibitors of human tyrosyl-DNA phosphodiesterase 1 (TDP1): qHTS in cells in presence of CPT. Potency, µM (titrated, usually from 46.2 µM), inactives show at the highest dose activity change, negative = growth inhibition, usual class: inhibitors. AID 686979, 2013. chicken DT40 Tdp1-/-;hTDP1 cells + 20 nM CPT, ATP luminescence, 48 h. hit rate 12% among 420,000; note: potency is the fitted concentration of half-maximal effect; nearly all actives have a fitted effect of over 55% in size
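Chicken DT40 Tdp1-/- cells stably complemented with human TDP1 were seeded at 400 cells/well in medium containing 20 nM camptothecin, exposed to pin-transferred compounds, and grown at 37 °C for at least 48 hr. Viability was read as ATP luminescence.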
* hit, by the source's call; ? = inconclusive; . = no result shown; [ ] = dose if it differs, or a comment. Unless noted, calls come from the whole dose curve; as a rule, active = well fitted curve in the direction sought with a large enough effect; inconclusive = small, poorly fitted or top-dose-only effect, or another doubt; inactive = no such curve, though single readings can be large; an effect the other way counts as inactive or inconclusive. Unless noted, % is set by controls: 0 for no effect and ±100 for the full control effect.

SMILES | HT1080 IDH1KD tx | HT1080NT lethal | 12-LOX inh | DT40 TDP1 no CPT | IL1B secr inh | DT40 TDP1 CPT
CC(=O)NC(Cc1c[nH]c2ccccc12)C(=O)N1CCN(S(=O)(=O)c2ccc(Cl)cc2)CC1 (stereo not drawn) | . | . | 2% | . | . | .
CC(C)CC(c1nnnn1Cc1ccco1)N1CCN(c2cccc(Cl)c2)CC1 (stereo not drawn) | -22% | -20% | ? | 16µM* | -21 | ?
CNC(=O)[C@@H]1C[C@H](Oc2cccnc2)CN1C(=O)CC1CCCC1 | . | . | 58% | . | . | .
CCCCCOc1ccc(C(=O)Nc2ccc(-c3ccccc3)cc2)cc1 | . | . | -26% | . | . | .
Cc1ccccc1NS(=O)(=O)c1cc(C(=O)Nc2cccc([N+](=O)[O-])c2)ccc1C | 21µM* | ? | -6% | ? | ? | ?
COc1ccccc1N(C)C(=O)Cn1c(=O)oc2cc(S(=O)(=O)N3CCCC3)ccc21 | . | . | -25% | ? | . | ?
O=C(NC1CCCCC1)c1ccc(Cn2c(SCc3cccc(F)c3)nc3cccnc32)cc1 | . | . | 6% | 21µM* | . | 21µM*
CCCCN(CCCNC(=O)c1cc(Nc2ccc(OC)cc2)nc2ccccc12)Cc1ccccc1 | . | . | -23% | 16µM* | . | 21µM*
COc1cccc(/C=N/NC(=O)c2ccc(N3CCCC3=O)cc2)c1 | ? | ? | -10% | 23µM* | -29 | ?
CCOC(=O)[C@]12CCCC=C1N(Cc1cccc3ccccc13)C(=O)[C@H](CC(=O)NCc1cccc3ccccc13)C2 | -28% | -10% | 5% | ? | -6 | ?
CC(C)Oc1ccc(CN2CCC2(C)C(=O)Nc2ccc3c(c2)OCO3)cc1 (stereo not drawn) | -19% | -20% | 11% | ? | -13 | 16µM*
Cc1ccc(NCC(=O)Nc2cccc(F)c2)cc1S(=O)(=O)N1CCCCCC1 | ? | ? | -5% | 16µM* | -75* | ?
NC(=S)N/N=C\c1c2ccccc2cc2ccccc12 | -19% | -15% | ? | ? | -22 | 15µM*
Cc1[nH]n(-c2ccccc2)c(=O)c1/C=N\NC(=O)C1COc2ccccc2O1 (stereo not drawn) | ? | ? | ? | 5.2µM* | 19 | 3.3µM*
COc1ccc(N(Cc2cc3ccc(C)cc3[nH]c2=O)C(=O)c2ccco2)cc1 | 19% | 15% | 0% | 21µM* | -15 | 23µM*
O=C(c1cccc(S(=O)(=O)NCc2ccccc2)c1)N1CCCC(C(F)(F)F)C1 (stereo not drawn) | -1% | -10% | -6% | ? | -6 | -25%
Cc1cc(Cl)ccc1Nc1nc(N2CCOCC2)nc2nccnc12 | . | . | -13% | . | . | .
O=C(CSc1n[nH]c(-c2ccccc2Cl)n1)NCc1ccc(F)cc1 | . | . | -18% | ? | . | -29%
Cc1ccc(S(=O)(=O)N2CCC(c3nc4c(nnn4Cc4ccccc4)c(=O)[nH]3)CC2)cc1 | -11% | ? | ? | -28% | -16 | ?
O=[N+]([O-])c1ccc(N/N=C/c2ccc[nH]2)cc1 | -22% | -4% | 35µM* | 23µM* | -77* | ?
Cc1cc(C)nc(NC(=O)c2cc3ccccc3o2)n1 | -5% | 4% | -6% | -9% | -19 | -14%
CCc1ccc(NC(=O)C2CCN(S(=O)(=O)c3c(C)noc3/C=C/c3ccco3)CC2)cc1 | . | . | -45% | -28% | . | ?
CCN(Cc1cccc(S(=O)(=O)O)c1)c1ccc(C(=C2C=CC(=[N+](CC)Cc3cccc(S(=O)(=O)O)c3)C=C2)c2ccccc2S(=O)(=O)[O-])cc1 | . | . | . | 13µM* | . | 2µM*
CC(/C=C/c1ccc(O)cc1)=N/O | -5% | -2% | 0% | 21µM* | -24 | 15µM*
O=C(CCc1ccccc1)Nc1ccc(-c2nnc3n2CCCC3)cc1 | . | . | 41% | . | . | .
SMILES | HT1080 IDH1KD tx | HT1080NT lethal | 12-LOX inh | DT40 TDP1 no CPT | IL1B secr inh | DT40 TDP1 CPT
c1ccc(COn2c(-c3ccccc3)nc3c2CCc2nonc2-3)cc1 | -16% | 2% | 0% | 26µM* | 2 | ?
Cc1ccc(-n2nc(CO)c(C(=O)NCc3cccnc3)n2)cc1 | . | . | 0% | -15% | . | ?
Cc1ccc(Cl)cc1NS(=O)(=O)c1cc(-c2ccno2)oc1C | . | . | -9% | . | . | .
CN(C)S(=O)(=O)c1ccc(N2CCCC2)c(C(=O)Nc2ccc(F)cc2F)c1 | 2% | 2% | ? | -29% | -2 | ?
COc1ccc(-c2cc(N3CCC(NC(=O)c4cc(F)ccc4Cl)C3)n[nH]2)cc1 (stereo not drawn) | . | . | 34% | . | . | .
CCCCNC(=O)c1cc(-c2ccc(OC)cc2)nc2n[nH]c(-c3cccc([N+](=O)[O-])c3)c12 | . | . | 5% | 18µM* | . | 21µM*
COc1cc(NC(=O)O[C@@H]2CC[C@]3(C)C(CC[C@@H](O)[C@H]3CC(=O)N3CC[C@H](NC(C)=O)C3)[C@]2(C)CO)cc(OC)c1 (stereo partly drawn) | . | . | 6% | . | . | .
CCOc1cc(CNCCO)cc(Br)c1OCc1cccs1 | 11µM* | ? | 0% | 18µM* | -60* | 15µM*
Cc1cnc(C(=O)N[C@@H]2CCC[C@@H]2C(=O)NCCCn2cccn2)cn1 | . | . | 30% | . | . | .
O=C(CC1NC(=O)NC1=O)Nc1ccc(Cl)cc1 (stereo not drawn) | 0% | -4% | ? | 21% | 4 | -19%
CC(=O)N1CCCC(C)(C(=O)N(C)Cc2cccc3ccccc23)C1 (stereo not drawn) | 1% | 14% | 13% | ? | 63 | 23µM*
Cc1ccc(NC(=O)CC2=NC(=O)C(CC(=O)Nc3ccccc3F)S2)cc1 (stereo not drawn) | -10% | 0% | -12% | 18µM* | -29 | ?
COC(=O)c1ccc(NC(=O)CSC2=Nc3ccccc3C3CC=NN23)cc1 (stereo not drawn) | -3% | -7% | . | 23µM* | 1 | 23µM*
Clc1ccc(CN2CCN(c3ncnc4scc(-c5cccs5)c34)CC2)cc1 | -29% | -19% | 0% | 16µM* | -16 | 13µM*
COc1ccc(OCCNC(=O)c2ccccc2OCC(=O)Nc2ccc(NC(C)=O)cc2)cc1 | -3% | -9% | -4% | 15µM* | 3 | 18µM*
